Screens deposited in PubChem by PCMD.
FXIa single inh – blocks human coagulation factor XIa activity | purified human FXIa, fluorogenic AMC substrate cleavage | inhibition, % at 10 µM | 0.3% of 33,000 active | AID 687;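 active means inhibition above 40% in the primary screen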;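 further: 0% = enzyme without compound and 100% = blank wells lacking enzyme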
FXIIa inh – blocks human coagulation factor XIIa activity. inhibition, % at 10 µM. 0.2% of 33,000 active. P00748. purified human FXIIa, AMC substrate fluorescence, 2 h; in the data active means inhibition above about 30%;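 further: 0% = enzyme with vehicle only and 100% = no enzyme blank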
* = called active by the depositor. Only some compounds are listed: those with a hit (about 0.33% of all), similar ones and a draw of the others.

SMILES	FXIa single inh	FXIIa inh
CN(C)CCc1nc2ccccc2c(=O)n1-c1ccccc1	-2	6
CCN1CCN(CC(=O)c2c(C)n(Cc3ccccc3)c3ccc(OC)cc23)CC1	-6	8
CCOC(=O)c1c(C)n(Cc2ccccc2)c2ccc(OCC(O)Cn3nc(C)cc3C)cc12 (configuration not stated)	101*	-15
CCCc1nc2ccccc2c(=O)n1-c1ccc(OC)cc1	42*	1
OC(Cc1ccccc1)(c1ccccc1)C1CN2CCC1CC2 (configuration not stated)	10	7
CCN1CCN(C(=O)Cc2coc3ccc4ccccc4c23)CC1	-2	-1
